The values below come from PubChem BioAssay (NCATS).

Assay in all cases: qHTS profiling for inhibitors of Plasmodium falciparum proliferation (AID 504749); also: nearly all actives have a fitted effect of over 60% in size
Holding throughout (conditions): P. falciparum in erythrocytes, SYBR Green DNA, 72 h; series mostly up to 28.7 µM

For one experiment, the system named is AA1029. In a few lines:
(§1)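 P. falciparum-infected erythrocytes (0.3% parasitemia, 2.5% hematocrit) incubated with compound 72 h at 37 C, 5% CO2. Parasite DNA detected by SYBR Green after lysis, overnight at room temperature; normalised to 0.29 uM artemisinin and DMSO.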

The next experiment deals with ATS95. In a few lines: as §1
The test system of another experiment is C2A. The procedure, abridged:
as §1

The next experiment has as its system CP211. In a few lines: as §1
A further experiment concerns CP215. In a few lines: as §1
Another experiment has as its system CP217. The procedure, abridged:
as §1

In a further experiment the test system is CP250. The procedure, abridged: as §1
In another experiment the test system is CP252. The procedure, abridged: as §1
In a further experiment the test system is CP256. The procedure, abridged: as §1
The subject of a further experiment is CP260. In a few lines:
as §1

For the next experiment, the system named is CP262. In a few lines: as §1
The next experiment relates to CP265. The procedure, abridged: as §1
The test system of another experiment is CP291. The procedure, abridged: as §1
The next experiment relates to CP315. In a few lines:
as §1

In a further experiment the test system is Dd2. In a few lines:
as §1

The test system of another experiment is FAB9. In a few lines:
as §1

The subject of a further experiment is ICS. The procedure, abridged: as §1
The test system of the next experiment is N140. In a few lines:
as §1

For another experiment, the system named is SC27B. The procedure, abridged:
as §1

The next experiment relates to TAB165. In a few lines:
as §1

Records with an inconclusive call do not appear. The source made the active and inactive calls. Calls follow the shape of the dose curve; as a rule, active = well fitted inhibition curve with a large enough effect; inconclusive = small, poorly fitted or top-dose-only effect; inactive = flat fitted curve, though single readings scatter.
Potency is read from the fitted curve at half-maximal effect.

Turning to `NC(=O)NC(CCC(=O)O)C(=O)O` (centres undefined), the Potency result in the experiment on AA1029, in the experiment on ATS95, in the experiment with C2A, with CP211, in the experiment with CP215 and in the experiment on CP217 was “inactive” in each case. Further, the Potency result in the experiment on CP250, in the experiment with CP252, with CP256, with CP260, in the experiment with CP262 and in the experiment with CP265 was “inactive” throughout. Besides, the Potency entry in the experiment with CP291, in the experiment with CP315, in the experiment on Dd2, with FAB9, in the experiment with ICS and in the experiment with N140 was “inactive” each time. Also, the Potency entry with SC27B and in the experiment on TAB165 was “inactive” each time.
In the case of `Cc1onc(-c2c(F)cccc2Cl)c1C(=O)NC1C(=O)N2C1SC(C)(C)C2C(=O)O` (centres undefined), the Potency entry in the experiment on AA1029, in the experiment with ATS95, in the experiment on C2A, in the experiment with CP211, in the experiment with CP215 and in the experiment on CP217 was “inactive” throughout. Moreover, the Potency entry in the experiment on CP250, in the experiment on CP252, with CP256, in the experiment with CP260, with CP262 and in the experiment on CP265 was “inactive” in each case. For the same molecule, the Potency result with CP291, in the experiment with CP315, with Dd2, with FAB9, in the experiment with ICS and with N140 was “inactive” each time. The Potency entry in the experiment with SC27B and with TAB165 was “inactive” each time.
In the case of `OCC1O[C@H](Oc2ccc(O)cc2)C(O)C(O)C1O` (some centres undefined), the Potency entry with AA1029, with ATS95, in the experiment with C2A, in the experiment on CP211, with CP215 and with CP217 was “inactive” in each case. Further, the Potency entry in the experiment with CP250, in the experiment on CP252, in the experiment with CP256, with CP260, with CP262 and in the experiment with CP265 was “inactive” each time. Further, the Potency entry in the experiment with CP291, with CP315, with Dd2, in the experiment with FAB9, in the experiment with ICS and with N140 was “inactive” in each case. Besides, the Potency entry in the experiment with SC27B and in the experiment with TAB165 was “inactive” each time.
Turning to `OCC1OC(O)C(O)C(O)C1O` (centres undefined), the Potency entry in the experiment on AA1029, with ATS95, in the experiment on C2A, with CP211, with CP215 and with CP217 was “inactive” in each case. For the same molecule, the Potency result in the experiment with CP250, with CP252, in the experiment with CP256, in the experiment on CP260, in the experiment with CP262 and with CP265 was “inactive” in each case. Also, the Potency result with CP315, in the experiment on Dd2, in the experiment on FAB9, in the experiment on ICS, in the experiment on N140 and with SC27B was “inactive” in each case. Further, the Potency entry with TAB165 is “inactive”.
Consider `C[S+](C)CC[C@H](N)C(=O)O`, for which the Potency result in the experiment on AA1029, in the experiment with ATS95, with C2A, in the experiment on CP211, in the experiment on CP215 and with CP217 was “inactive” in each case. Further, the Potency entry in the experiment on CP250, with CP252, in the experiment with CP256, with CP260, in the experiment on CP262 and in the experiment on CP265 was “inactive” throughout. The Potency entry with CP291, with CP315, with Dd2, in the experiment with FAB9, in the experiment with ICS and in the experiment on N140 was “inactive” throughout. Further, the Potency entry in the experiment on SC27B and in the experiment with TAB165 was “inactive” each time.
For `COc1cc2c(cc1O)CCN[C@@]21CS[C@H]2c3c(OC(C)=O)c(C)c4c(c3C(COC1=O)N1C2C2c3c(cc(C)c(OC)c3O)CC([C@@H]1O)N2C)OCO4` (some centres undefined), the Potency is 0.9 nM (active) with AA1029; 0.9 nM (active) in the experiment with ATS95; 2.8 nM (active) with C2A; 0.5 nM (active) with CP211; 0.5 nM (active) in the experiment on CP215; 3.2 nM (active) in the experiment on CP217. The Potency in the experiment with CP250 was 4 nM (active); in the experiment on CP252, 2.5 nM (active); in the experiment on CP256 it was 5.6 nM (active); in the experiment on CP260, 0.9 nM (active); in the experiment on CP262 it was 0.5 nM (active); in the experiment with CP265 it was 4.5 nM (active). Besides, the Potency in the experiment on CP291 was 0.4 nM (active); with CP315 it was 1.5 nM (active); with Dd2, 1 nM (active); in the experiment with FAB9 it was 1 nM (active); with ICS it was 0.9 nM (active); in the experiment with N140, 1 nM (active). For the same molecule, the Potency is 0.8 nM (active) with SC27B and 1 nM (active) with TAB165.
Take `NC(=O)C1CC2(NC(=O)NC2=O)c2cc(F)ccc2O1` (centres undefined): the Potency entry in the experiment on AA1029, with ATS95, in the experiment with C2A, in the experiment with CP211, in the experiment with CP215 and with CP217 was “inactive” throughout. In addition, the Potency entry in the experiment on CP250, with CP252, with CP256, in the experiment with CP260, in the experiment on CP262 and in the experiment with CP265 was “inactive” each time. Moreover, the Potency entry in the experiment with CP291, in the experiment on CP315, with Dd2, with FAB9, in the experiment with ICS and in the experiment on N140 was “inactive” each time. The Potency entry in the experiment on SC27B and in the experiment on TAB165 was “inactive” in each case.
Regarding `CC[C@@]1(O)C[C@H](O[C@H]2C[C@@H](N(C)C)[C@@H](O[C@H]3C[C@@H](O)[C@@H](O[C@H]4CCC(=O)[C@@H](C)O4)[C@@H](C)O3)[C@@H](C)O2)c2c(cc3c(c2O)C(=O)c2c(O)cccc2C3=O)[C@H]1C(=O)OC`, the Potency in the experiment with AA1029 was 199 nM (active); in the experiment on ATS95, 316 nM (active); with C2A it was 178 nM (active); in the experiment with CP211 it was 849 nM (active); in the experiment on CP215 it was 849 nM (active); in the experiment with CP217, 251 nM (active). In addition, the Potency in the experiment with CP250 is 251 nM (active); with CP252, 224 nM (active); with CP256 it was 282 nM (active); in the experiment on CP260 it was 39.8 nM (active); in the experiment on CP262 it was 757 nM (active); in the experiment on CP265 it was 224 nM (active). The Potency in the experiment with CP291 was 849 nM (active); in the experiment with CP315, 1350 nM (active); in the experiment with Dd2 it was 89.1 nM (active); with FAB9, 891 nM (active); with ICS, 44.7 nM (active); with N140, 178 nM (active). For the same molecule, the Potency in the experiment with SC27B is 316 nM (active); with TAB165, 141 nM (active).
